Test results reported in PubChem BioAssay (NCI).
The panel holds about 83,000 compounds, 20% with a hit somewhere; the sample as a whole holds those more often.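 Each cell line was grown in a 96-well plate and treated with one concentration of compound for 48 hours. Values below 10 were considered active.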 Activity calls are given as the source filed them.

Tested on: MDA-MB-468 breast
Assay: NCI-60 one-dose screen, 48 h (100 = growth as untreated, 0 = no growth, -100 = all killed)
Details: 10 µM unless noted

Q: With `Clc1ccc(C2=Nc3cccc4cccc(c34)N2)cc1Cl` as the compound, how does the growth read?
A: -43.8% (active)

Q: `O=C(c1ccccc1)N(CCCCl)C(=O)N(CCCCl)C(=O)c1ccccc1` was tested. Which growth did it give?
A: 94.2% (inactive)

Q: `O=C1/C(=C\c2cccc(OCCCCCOc3ccc(Cl)cc3)c2)N=C2SCCCN12` was tested. Which growth did it give?
A: 9.3% (active)

Q: Which growth does the source give for `COc1ccc(C(=O)/C=C/c2cc3ccccc3n3nnnc23)cc1` here?
A: 96.8% (inactive)

Q: Which growth does the source give for `O=C(Nc1cccc(C(F)(F)F)c1)Nc1ccc(OCc2nnc(-c3ccc(Cl)cc3)o2)c(F)c1` here?
A: 68.2% (inactive)

Q: How did the growth turn out when `CCOC(=O)c1cc(C(=O)c2ccc(Br)cc2)n2cc(C)cc(C)c12` was run?
A: 108% (inactive)

Q: `CCOP(=O)(OCC)/C(=C\N1C(=O)CC(=O)NC1=S)C(=O)OC` was tested. Which growth did it give?
A: 107% (inactive)

Q: With `Cn1cc(-c2csc(-c3cn(CCN)c4ccc(F)cc34)n2)c2cccnc21` as the compound, how does the growth read?
A: 20.2% (inactive)

Q: `O=C(/C=C/C12c3ccccc3C(c3ccccc31)C1C(=O)NC(=O)C12)c1ccc(F)cc1` (stereo not given) was tested. Which growth did it give?
A: -25% (active)

Q: Which growth does the source give for `CC1CCc2cc(F)cc3c(=O)c(C(=O)O)cn1c23` (stereo not given) here?
A: 109% (inactive)

Q: Which growth does the source give for `Fc1ccc(Nc2nc(NCCNc3ccnc4cc(Cl)ccc34)nc(N3CCOCC3)n2)cc1` here?
A: 16.7% (inactive)

Q: `O=C(CSc1nnc(-c2ccc(NC(=O)c3cccnc3)cc2)o1)Nc1cccc(Br)c1` was tested. Which growth did it give?
A: 97.3% (inactive)

Q: `CC/C=C\C[C@H]1C/C=C2/C(=O)C=C[C@@H]2C/C=C\CCCC(=O)O1` was tested. Which growth did it give?
A: -33.6% (active)

Q: `Cc1nc(N)sc1Sc1nc2ccc(Cl)cc2c(=O)n1-c1ccc(Oc2ccccc2)cc1` was tested. Which growth did it give?
A: 76.6% (inactive)

Q: `COc1ccc(C2CC(=O)c3c(O)c(OC)c(OC)c(OC)c3O2)c(O)c1` (stereo not given) was tested. Which growth did it give?
A: -3.61% (active)
